JMJD2A Tudor – qHTS Assay for Inhibitors of JMJD2A-Tudor Domain | actives 4.4% (n = 390,000) | Lysine-specific demethylase 4A (Homo sapiens), O75164 | Potency, µM (doses to about 114 µM), for the others: top-dose activity change, negative = inhibition, most hits filed as inhibitors | AlphaScreen JMJD2A-Tudor / H3K4me3 peptide binding | AID 504339, 2011; also: % is scaled to controls: 0 for no effect and ±100 for the full control effect; nearly all actives have a fitted effect of over 50% in size
HP1b chromo inh – HTS for Inhibitors of HP1-beta Chromodomain Interactions with Methylated Histone Tails; Potency, µM (titrated, usually from 114 µM), inactives show at the highest dose activity change, negative = inhibition, most hits filed as inhibitors; actives 0.56% (n = 390,000); AlphaScreen HP1-beta / biotin-H3K9me3 peptide binding; also: nearly all actives have a fitted effect of over 70% in size
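Compound inhibition of the preformed complex between 50 nM HP1-beta and 50 nM biotinylated H3K9me3 peptide was read by AlphaScreen. Buffer was PBS pH 7.4 with 0.01% Tween-20. Incubations ran 30 min at room temperature, with 10 ug/mL donor/acceptor beads.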
L3MBTL1 inh – qHTS Assay for the Inhibitors of L3MBTL1; Lethal(3)malignant brain tumor-like protein 1 (Homo sapiens), Q9Y468; AlphaScreen L3MBTL1–H3K9me1 peptide binding; Potency, µM (top dose mostly 57.1 µM), for the others: at the highest dose activity, negative = inhibition, actives largely listed as inhibitors; actives 0.66% (n = 230,000); also: % is scaled to controls: 0 for no effect and ±100 for the full control effect; nearly all actives have a fitted effect of over 60% in size
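Displacement of a biotinylated histone H3(1-15) peptide monomethylated at Lys9 (75 nM) from L3MBTL1 (50 nM) was measured by AlphaScreen after a 30 min room-temperature compound incubation; cefsulodin titration served as intraplate control.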
BAZ2B block – qHTS Assay for Inhibitors of BAZ2B; Potency, µM (top dose mostly 114 µM), without a hit: at the top dose activity change, negative = inhibition, hits mostly inhibitors; Bromodomain adjacent to zinc finger domain protein 2B (Homo sapiens), Q9UIF8; actives 4.4% (n = 360,000); AID 504333, 2011; AlphaScreen BAZ2B-H3K14Ac peptide displacement; also: % is scaled to controls: 0 for no effect and ±100 for the full control effect; nearly all actives have a fitted effect of over 60% in size
Target sequence (Q9UIF8 whole entry, looked up, the tested form may be a part): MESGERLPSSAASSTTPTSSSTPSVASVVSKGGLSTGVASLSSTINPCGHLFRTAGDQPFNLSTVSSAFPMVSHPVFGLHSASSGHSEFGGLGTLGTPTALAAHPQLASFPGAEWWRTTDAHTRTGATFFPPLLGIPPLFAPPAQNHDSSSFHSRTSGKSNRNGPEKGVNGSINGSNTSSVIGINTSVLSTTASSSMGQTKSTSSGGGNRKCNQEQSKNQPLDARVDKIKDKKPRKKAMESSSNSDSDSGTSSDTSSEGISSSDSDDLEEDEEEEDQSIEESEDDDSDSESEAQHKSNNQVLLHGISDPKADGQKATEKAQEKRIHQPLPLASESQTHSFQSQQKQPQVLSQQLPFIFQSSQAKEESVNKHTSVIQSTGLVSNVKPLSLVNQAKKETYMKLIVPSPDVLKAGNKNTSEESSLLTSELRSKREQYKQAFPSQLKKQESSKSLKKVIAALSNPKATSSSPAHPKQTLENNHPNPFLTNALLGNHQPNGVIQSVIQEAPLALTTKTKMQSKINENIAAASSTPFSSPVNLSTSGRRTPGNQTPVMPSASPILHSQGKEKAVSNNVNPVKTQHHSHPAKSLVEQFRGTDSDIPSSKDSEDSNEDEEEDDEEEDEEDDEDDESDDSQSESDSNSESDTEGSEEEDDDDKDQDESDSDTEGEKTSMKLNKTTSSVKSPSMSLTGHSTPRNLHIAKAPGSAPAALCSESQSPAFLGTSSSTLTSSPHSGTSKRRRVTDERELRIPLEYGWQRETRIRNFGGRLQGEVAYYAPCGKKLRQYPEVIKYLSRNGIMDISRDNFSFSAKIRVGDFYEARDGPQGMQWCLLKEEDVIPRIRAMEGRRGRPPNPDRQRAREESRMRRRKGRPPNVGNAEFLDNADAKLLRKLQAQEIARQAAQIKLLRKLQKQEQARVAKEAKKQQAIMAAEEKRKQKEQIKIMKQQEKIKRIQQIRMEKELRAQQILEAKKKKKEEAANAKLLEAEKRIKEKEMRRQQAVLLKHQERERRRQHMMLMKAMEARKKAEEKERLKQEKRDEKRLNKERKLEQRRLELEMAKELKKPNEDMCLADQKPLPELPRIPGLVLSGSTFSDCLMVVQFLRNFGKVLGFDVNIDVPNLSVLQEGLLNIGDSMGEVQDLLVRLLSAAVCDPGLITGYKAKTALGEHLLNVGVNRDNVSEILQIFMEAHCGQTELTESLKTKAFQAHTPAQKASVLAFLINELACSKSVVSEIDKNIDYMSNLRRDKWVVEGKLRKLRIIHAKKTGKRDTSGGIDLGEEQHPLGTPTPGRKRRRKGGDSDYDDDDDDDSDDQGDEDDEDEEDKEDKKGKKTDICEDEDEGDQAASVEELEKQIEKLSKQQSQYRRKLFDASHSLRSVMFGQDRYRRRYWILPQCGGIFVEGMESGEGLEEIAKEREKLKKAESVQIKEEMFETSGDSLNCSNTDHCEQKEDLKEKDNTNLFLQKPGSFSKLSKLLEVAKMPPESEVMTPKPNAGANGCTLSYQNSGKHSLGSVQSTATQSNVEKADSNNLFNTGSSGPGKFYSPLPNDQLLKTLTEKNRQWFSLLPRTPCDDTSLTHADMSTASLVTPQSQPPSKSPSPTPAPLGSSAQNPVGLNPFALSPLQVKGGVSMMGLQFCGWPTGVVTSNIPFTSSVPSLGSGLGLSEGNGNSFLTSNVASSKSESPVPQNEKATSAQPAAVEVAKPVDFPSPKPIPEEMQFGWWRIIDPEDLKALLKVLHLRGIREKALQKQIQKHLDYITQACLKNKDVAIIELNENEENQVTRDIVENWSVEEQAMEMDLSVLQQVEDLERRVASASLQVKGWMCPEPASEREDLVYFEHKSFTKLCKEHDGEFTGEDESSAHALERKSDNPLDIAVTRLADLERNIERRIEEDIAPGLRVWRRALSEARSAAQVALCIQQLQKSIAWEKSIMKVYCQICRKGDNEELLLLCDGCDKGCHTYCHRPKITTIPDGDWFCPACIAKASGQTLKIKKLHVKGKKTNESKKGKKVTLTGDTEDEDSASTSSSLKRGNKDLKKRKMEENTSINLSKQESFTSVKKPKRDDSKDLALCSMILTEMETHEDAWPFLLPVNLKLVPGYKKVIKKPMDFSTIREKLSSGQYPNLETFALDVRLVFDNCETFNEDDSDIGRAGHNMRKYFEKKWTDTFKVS
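Complex of BAZ2B and biotin-H3K14Ac (50 nM apiece) forms over 30 min at RT, then faces library compounds up to 110 uM for another 30 min; AlphaScreen beads added, 20 min dark incubation, luminescence read.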
G9a inh – qHTS Assay for Inhibitors of Histone Lysine Methyltransferase G9a; G9a H3K9 monomethylation, AlphaScreen, 2 h; Potency, µM (series often up to 102 µM), for the others: at the top dose activity, negative = inhibition, actives largely listed as inhibitors; Histone-lysine N-methyltransferase EHMT2 (Homo sapiens), Q96KQ7; actives 8.8% (n = 350,000); also: % is scaled to controls: 0 for no effect and ±100 for the full control effect; nearly all actives have a fitted effect of over 75% in size
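Methyltransferase reactions run at room temperature for 2 h (20 nM enzyme, 500 nM biotin-H3K9 peptide, 20 uM SAM) after a 15 min compound preincubation; product detected by AlphaScreen beads and anti-H3K9me1 antibody.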
* marks the source's active call; other numbers are inactive results; ? = inconclusive; . = no result shown; [ ] = remark or other dose. Most compounds without a hit are left out; they make up all but 11% or so of the library. Calls follow the shape of the dose curve; as a rule, active = well fitted inhibition curve with a large enough effect; inconclusive = small, poorly fitted or top-dose-only effect; inactive = no such curve, though single readings can be large or run the other way. Potency is read from the fitted curve at half-maximal effect.

SMILES	JMJD2A Tudor	HP1b chromo inh	L3MBTL1 inh	BAZ2B block	G9a inh
Cn1nnc2c(NCCc3ccccc3)ncnc21	-5%	29%	.	4%	3%[59 µM]
CCOc1ccccc1CNC(=O)c1ccc(NC(=O)N2CCSc3ncccc32)cc1	3%	38%	.	-17%	-5%[59 µM]
C#CCOc1ccc(Cl)cc1/C=C1/C(=O)ON=C1C	35µM*	15%	.	?	32µM*
O=[S+]([O-])(c1ccc2ncsc2c1)N1CCN([S+](=O)([O-])c2c(F)cccc2F)CC1	-12%	.	.	.	.
Cc1ccc(OCC(=O)Nc2ccc(C(N)=O)cc2)cc1	17%	17%	.	-1%	13%
CCOc1cc(/C=C2\SC(=N)N(c3nonc3N)C2=O)ccc1OCC(N)=O	?	25%	0%	?	45µM*
Cc1ccc(NC(=O)c2nccnc2C(=O)O)cc1C	-32%	20%	.	?	45µM*
CC1CCCN(S(=O)(=O)c2ccc(NC(=O)CN3C(=O)NC(C)(c4ccccc4)C3=O)cc2)C1 (stereo unspecified)	-30%	-5%	-5%	-9%	56µM*
CC(=O)Nc1ccc(NC(=O)CSc2nc(N)c(NC(=O)c3ccco3)c(=O)[nH]2)cc1	-15%	14%	.	50µM*	-5%[12.7 µM]
CC(=O)c1cnc(-c2ccccc2Cl)s1	-1%	27%	15%	2%	-6%
COC(=O)CSc1ccc2nnc(-c3ccc(F)cc3)n2n1	7%	23%	-6%	-2%	79µM*
COc1ccc(C2/C(=C(/O)c3ccc(F)cc3)C(=O)C(=O)N2CCCN(C)C)cc1 (stereo unspecified)	-7%	18%	.	.	.
CC(/C=N/NC(=O)c1cc(-c2ccncc2)nc2ccccc12)=C\c1ccco1	?	?	-2%	-8%	?
COc1ccc(CCNC(=O)c2ccc(OCC(=O)N3CCOCC3)c(OC)c2)cc1	-16%	17%	-1%	-4%	8.9µM*
O=C(O)Cc1c(O)ccc2ccccc12	-3%	30%	10%	-11%	6%[12.7 µM]
COc1ccc(CNc2ccc3c(c2)nc(C)n3C)cc1	-30%	-1%	-3%	-28%	3.5µM*
c1cncc(CNc2ncnc3ccc(-c4ccco4)cc23)c1	.	.	-10%	-9%	?
c1ccc(OCCOCCN2CCOCC2)cc1	-4%	24%	.	11%	25%
O=C(CN(C(=O)c1csnn1)c1ccccc1F)NCc1ccc2c(c1)OCO2	4%	20%	.	5%	7%
COc1ccc(-c2nnn(CC(=O)N3CCN(c4ccc(F)cc4)CC3)n2)cc1	-2%[11.4 µM]	7%	.	-21%	27%
Cc1oc2ccc(O)c(CN3CCCC3)c2c1C(=O)Nc1ccc(C(C)C)cc1	-24%	19%	.	?	1%[59 µM]
CCOC(=O)C1CCCN(CCC(=O)Nc2ccc(Br)cc2)C1 (stereo unspecified)	3%	33%	9%	-4%	.
COc1ccc(-c2n[nH]c(=S)n2Cc2ccco2)cc1	14µM*	14%	.	-38%	?
Cc1ccc(C2=CC(c3ccccc3)n3ncnc3N2)cc1 (stereo unspecified)	-8%	55%	.	.	.

Screening data deposited in PubChem by National Center for Advancing Translational Sciences (NCATS).
